In the supplement of paper PMC10849652:
The full data set covers some 8,800 targets. This sample favours those with a hit. About 0.5% of all pairs of compound and target were hits.

How the values were obtained:
Assay in all cases: log2 fold change, soluble protein after heating vs DMSO (PISA); higher = thermal stabilisation; K562 lysate, 10 uM; active = over 0.2 and 3.5 SD of the protein, either way, in both replicates (recomputed)
[1] = compound: NCC(=O)Nc1ccc(-n2nc(C(F)(F)F)cc2-c2ccc3c(ccc4ccccc43)c2)cc1
Summary of the method: (§1)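 Thermal stability, expressed as log-two fold change relative to solvent controls, is given from duplicates. Crude K562 extract in PBS pH 7.4 with 1 mM MgCl2, at 1 mg/mL protein, was treated with 10 μM compound for 30 min and heated in aliquots for 3 min across 48°C-58°C. After pooling, adjustment to 0.5% NP-40 at 4°C and centrifugation at 21,000xg for 90 min, supernatant protein was measured by TMTpro 16plex LC-MS/MS with channel sums equalised.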

vorinostat = compound: O=C(CCCCCCC(=O)Nc1ccccc1)NO [vorinostat]
Summary of the method: as §1

silmitasertib = compound: O=C(O)c1ccc2c(c1)nc(Nc1cccc(Cl)c1)c1ccncc12 [silmitasertib]
Summary of the method: as §1

[2] = compound: O=C1NC(=O)C(c2cnc3ccccn23)=C1c1cn2c3c(cc(F)cc13)CN(C(=O)N1CCCCC1)CC2
Summary of the method: as §1

entospletinib = compound: c1cn2cc(-c3ccc4cn[nH]c4c3)nc(Nc3ccc(N4CCOCC4)cc3)c2n1 [entospletinib]
Summary of the method: as §1

Measured: log2 fold change

CSDE1 isoform 4 (UniProt O75534)
UniProt O75534, sequence (O75534 whole entry, looked up): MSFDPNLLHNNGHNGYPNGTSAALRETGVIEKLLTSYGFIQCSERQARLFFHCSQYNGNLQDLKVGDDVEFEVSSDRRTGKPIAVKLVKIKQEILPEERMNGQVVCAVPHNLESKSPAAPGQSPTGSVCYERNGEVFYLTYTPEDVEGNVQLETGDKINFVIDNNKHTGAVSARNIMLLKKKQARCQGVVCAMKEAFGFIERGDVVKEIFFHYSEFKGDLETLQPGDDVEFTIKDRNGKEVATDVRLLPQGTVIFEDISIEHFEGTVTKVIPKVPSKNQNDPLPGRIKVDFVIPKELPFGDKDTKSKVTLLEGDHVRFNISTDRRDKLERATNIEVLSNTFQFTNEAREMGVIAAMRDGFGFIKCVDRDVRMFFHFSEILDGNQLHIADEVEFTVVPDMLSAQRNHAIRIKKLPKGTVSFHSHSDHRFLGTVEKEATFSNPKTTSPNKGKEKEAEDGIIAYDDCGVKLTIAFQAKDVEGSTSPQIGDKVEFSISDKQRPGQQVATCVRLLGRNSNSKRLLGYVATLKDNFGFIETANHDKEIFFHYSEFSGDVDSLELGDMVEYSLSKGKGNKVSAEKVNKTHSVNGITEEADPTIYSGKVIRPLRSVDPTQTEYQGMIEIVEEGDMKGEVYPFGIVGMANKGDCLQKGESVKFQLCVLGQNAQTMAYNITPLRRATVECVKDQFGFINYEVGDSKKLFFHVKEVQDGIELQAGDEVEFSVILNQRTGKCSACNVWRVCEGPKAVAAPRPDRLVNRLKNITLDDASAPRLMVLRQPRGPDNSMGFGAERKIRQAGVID
active: vorinostat -0.33
inactive: [1] -0.004 | silmitasertib 0.015 | [2] -0.009 | entospletinib 0.04

DHRS11 (UniProt Q6UWP2)
UniProt Q6UWP2, sequence (Q6UWP2 whole entry, looked up): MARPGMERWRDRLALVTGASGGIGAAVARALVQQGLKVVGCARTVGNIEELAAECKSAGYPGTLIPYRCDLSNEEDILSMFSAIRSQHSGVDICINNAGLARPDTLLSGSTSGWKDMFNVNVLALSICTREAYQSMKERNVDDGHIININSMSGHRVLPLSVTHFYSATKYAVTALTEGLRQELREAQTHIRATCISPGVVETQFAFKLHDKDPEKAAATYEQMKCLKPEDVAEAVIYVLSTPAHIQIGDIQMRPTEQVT
active: vorinostat -0.255
inactive: [1] -0.006 | silmitasertib -0.014 | [2] 0.02 | entospletinib -0.011

COL6A5 (UniProt A8TX70)
inactive: [1] 0.281 | vorinostat 0.011 | silmitasertib -0.003 | [2] 0.022 | entospletinib 0.009

COG5 isoform 2 (UniProt Q9UP83)
inactive: [1] -0.005 | silmitasertib 0.073 | [2] -0.029 | entospletinib 0.038
active: vorinostat -0.342

DMXL1 (UniProt Q9Y485)
active: vorinostat -0.237
inactive: [1] 0.022 | silmitasertib 0.044 | [2] -0.013 | entospletinib 0.022

DCP2 (UniProt Q8IU60)
active: vorinostat -0.446
inactive: [1] -0.02 | silmitasertib -0.033 | [2] 0.085 | entospletinib -0.001

CKAP5 (UniProt Q14008)
UniProt Q14008, sequence (Q14008 whole entry, looked up): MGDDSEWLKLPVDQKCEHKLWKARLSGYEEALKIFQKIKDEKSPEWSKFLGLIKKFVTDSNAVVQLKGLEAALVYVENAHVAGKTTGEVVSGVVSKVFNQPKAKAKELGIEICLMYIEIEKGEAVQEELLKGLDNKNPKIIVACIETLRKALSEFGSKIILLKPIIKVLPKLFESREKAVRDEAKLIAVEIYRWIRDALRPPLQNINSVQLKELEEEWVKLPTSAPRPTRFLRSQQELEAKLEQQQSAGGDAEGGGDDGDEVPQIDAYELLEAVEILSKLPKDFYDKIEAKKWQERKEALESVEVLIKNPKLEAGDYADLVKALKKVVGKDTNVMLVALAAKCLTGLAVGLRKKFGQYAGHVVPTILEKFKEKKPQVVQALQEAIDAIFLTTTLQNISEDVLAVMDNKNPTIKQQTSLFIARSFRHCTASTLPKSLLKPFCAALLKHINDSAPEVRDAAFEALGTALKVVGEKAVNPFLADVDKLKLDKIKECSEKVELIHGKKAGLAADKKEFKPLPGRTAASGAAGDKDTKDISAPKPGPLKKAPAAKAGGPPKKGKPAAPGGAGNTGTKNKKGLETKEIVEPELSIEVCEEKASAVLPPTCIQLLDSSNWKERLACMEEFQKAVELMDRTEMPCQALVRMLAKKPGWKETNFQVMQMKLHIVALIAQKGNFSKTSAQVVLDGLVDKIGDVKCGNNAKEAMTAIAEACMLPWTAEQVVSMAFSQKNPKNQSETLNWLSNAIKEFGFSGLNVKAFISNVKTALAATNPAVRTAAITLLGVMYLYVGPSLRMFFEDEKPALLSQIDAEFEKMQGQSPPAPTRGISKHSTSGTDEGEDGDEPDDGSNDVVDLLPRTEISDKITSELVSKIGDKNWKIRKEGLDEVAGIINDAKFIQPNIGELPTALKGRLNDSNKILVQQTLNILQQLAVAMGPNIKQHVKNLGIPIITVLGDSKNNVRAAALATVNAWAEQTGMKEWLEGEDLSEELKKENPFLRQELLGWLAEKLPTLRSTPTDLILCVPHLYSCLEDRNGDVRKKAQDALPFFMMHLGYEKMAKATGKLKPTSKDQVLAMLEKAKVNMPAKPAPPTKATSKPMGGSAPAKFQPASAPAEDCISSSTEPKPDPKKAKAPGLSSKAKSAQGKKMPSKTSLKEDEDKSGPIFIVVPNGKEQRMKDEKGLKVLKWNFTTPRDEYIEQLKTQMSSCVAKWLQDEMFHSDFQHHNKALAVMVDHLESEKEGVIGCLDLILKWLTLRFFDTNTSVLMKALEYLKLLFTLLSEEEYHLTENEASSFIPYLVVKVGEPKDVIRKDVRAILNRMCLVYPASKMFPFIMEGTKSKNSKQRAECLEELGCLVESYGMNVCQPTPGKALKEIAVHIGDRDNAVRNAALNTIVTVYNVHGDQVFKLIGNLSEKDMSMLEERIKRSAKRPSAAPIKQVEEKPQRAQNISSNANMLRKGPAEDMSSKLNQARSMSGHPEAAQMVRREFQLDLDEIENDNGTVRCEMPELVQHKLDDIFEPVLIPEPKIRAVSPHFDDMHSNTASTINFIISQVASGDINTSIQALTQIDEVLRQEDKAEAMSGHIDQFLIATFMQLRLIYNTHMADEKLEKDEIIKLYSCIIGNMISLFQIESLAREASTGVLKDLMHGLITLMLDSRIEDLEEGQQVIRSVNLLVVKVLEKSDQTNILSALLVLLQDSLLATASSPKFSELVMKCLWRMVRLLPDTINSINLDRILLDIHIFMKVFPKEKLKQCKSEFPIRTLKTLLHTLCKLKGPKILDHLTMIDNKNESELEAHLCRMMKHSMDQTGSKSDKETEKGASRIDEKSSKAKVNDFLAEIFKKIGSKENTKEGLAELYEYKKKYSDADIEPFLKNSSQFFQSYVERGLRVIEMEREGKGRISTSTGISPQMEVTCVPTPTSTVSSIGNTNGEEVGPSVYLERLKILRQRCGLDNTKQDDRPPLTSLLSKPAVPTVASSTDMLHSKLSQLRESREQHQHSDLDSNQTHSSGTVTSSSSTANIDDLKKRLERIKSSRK
active: vorinostat -0.269
inactive: [1] -0.013 | silmitasertib 0.011 | [2] 0.002 | entospletinib 0.005

CNIH4 (UniProt Q9P003)
UniProt Q9P003, sequence (Q9P003 whole entry, looked up): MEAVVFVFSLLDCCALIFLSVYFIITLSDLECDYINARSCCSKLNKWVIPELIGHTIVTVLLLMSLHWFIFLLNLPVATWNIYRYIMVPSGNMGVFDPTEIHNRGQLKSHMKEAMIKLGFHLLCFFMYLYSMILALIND
inactive: [1] 0.09 | vorinostat 0.08 | silmitasertib 0.055 | [2] 0.114 | entospletinib 0.038

CUX1 isoform 2 (UniProt Q13948)
UniProt Q13948, sequence (Q13948 whole entry, looked up): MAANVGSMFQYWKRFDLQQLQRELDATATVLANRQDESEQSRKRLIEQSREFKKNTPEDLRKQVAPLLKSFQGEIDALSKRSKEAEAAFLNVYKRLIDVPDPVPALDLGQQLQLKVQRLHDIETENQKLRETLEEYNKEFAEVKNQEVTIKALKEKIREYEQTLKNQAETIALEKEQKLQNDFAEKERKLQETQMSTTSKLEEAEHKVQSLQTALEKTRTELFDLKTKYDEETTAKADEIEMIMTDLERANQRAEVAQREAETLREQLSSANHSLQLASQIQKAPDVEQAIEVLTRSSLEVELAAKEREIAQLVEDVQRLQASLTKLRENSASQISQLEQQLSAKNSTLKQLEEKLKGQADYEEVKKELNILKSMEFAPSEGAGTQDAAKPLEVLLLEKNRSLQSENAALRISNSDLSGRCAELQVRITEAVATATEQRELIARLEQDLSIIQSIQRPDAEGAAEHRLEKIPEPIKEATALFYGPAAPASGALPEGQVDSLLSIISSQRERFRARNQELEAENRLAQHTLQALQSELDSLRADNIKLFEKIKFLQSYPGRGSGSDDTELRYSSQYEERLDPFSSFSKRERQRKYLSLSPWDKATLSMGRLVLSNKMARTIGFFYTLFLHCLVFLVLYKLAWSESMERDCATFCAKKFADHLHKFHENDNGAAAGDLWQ
inactive: [1] -0.102 | vorinostat 0.101 | silmitasertib 0.086 | [2] 0.676 | entospletinib -0.077

CNOT2 (UniProt Q9NZN8)
active: vorinostat -0.207
inactive: [1] 0.044 | silmitasertib 0.015 | [2] -0.009 | entospletinib -0.015

CNOT4 isoform 6 (UniProt O95628)
UniProt O95628, sequence (O95628 whole entry, looked up): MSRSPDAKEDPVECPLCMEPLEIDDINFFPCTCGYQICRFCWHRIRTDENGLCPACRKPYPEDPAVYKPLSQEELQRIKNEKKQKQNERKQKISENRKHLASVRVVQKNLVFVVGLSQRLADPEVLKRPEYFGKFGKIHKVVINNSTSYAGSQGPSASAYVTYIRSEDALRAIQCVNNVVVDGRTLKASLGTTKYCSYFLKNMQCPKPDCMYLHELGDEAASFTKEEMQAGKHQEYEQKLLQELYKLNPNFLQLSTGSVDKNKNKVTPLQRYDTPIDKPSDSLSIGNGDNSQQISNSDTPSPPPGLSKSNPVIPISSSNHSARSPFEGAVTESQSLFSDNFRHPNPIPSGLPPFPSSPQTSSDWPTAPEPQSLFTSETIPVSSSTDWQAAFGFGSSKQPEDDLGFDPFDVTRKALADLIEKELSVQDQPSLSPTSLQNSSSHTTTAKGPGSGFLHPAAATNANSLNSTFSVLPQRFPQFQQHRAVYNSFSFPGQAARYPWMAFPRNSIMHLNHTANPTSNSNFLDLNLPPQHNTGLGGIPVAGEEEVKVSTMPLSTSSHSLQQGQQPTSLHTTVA
inactive: [1] -0.028 | vorinostat 0.046 | silmitasertib -0.032 | [2] -0.057 | entospletinib -0.011

DHFR (UniProt P00374)
UniProt P00374, sequence (P00374 whole entry, looked up): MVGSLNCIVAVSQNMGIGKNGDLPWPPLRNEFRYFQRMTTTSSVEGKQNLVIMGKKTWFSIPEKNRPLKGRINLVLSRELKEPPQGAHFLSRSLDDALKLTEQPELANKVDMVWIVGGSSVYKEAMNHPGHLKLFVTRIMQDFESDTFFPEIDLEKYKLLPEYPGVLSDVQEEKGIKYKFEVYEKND
inactive: [1] -0.045 | vorinostat -0.214 | silmitasertib 0.133 | [2] 0 | entospletinib 0.002

COMT (UniProt P21964)
UniProt P21964, sequence (P21964 whole entry, looked up): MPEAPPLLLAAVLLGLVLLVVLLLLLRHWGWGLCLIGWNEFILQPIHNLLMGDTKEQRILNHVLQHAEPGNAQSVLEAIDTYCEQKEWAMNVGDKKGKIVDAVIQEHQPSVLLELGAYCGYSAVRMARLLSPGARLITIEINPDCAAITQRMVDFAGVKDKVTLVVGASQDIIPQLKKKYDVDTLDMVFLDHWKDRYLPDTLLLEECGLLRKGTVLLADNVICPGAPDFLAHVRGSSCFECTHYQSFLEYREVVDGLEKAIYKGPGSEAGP
inactive: [1] -0.106 | silmitasertib 0.04 | [2] 0.007 | entospletinib 0.015
active: vorinostat -0.294
